Reference: PubChem BioAssay AID1865 (National Center for Advancing Translational Sciences (NCATS), 2009)
Hit rate of the full screen: of about 280,000 compounds, about 540 (0.19%) were called active. Not shown: some 2% with an inconclusive outcome. Calls follow the shape of the dose curve; as a rule, active = well fitted activation curve with a large enough effect; inconclusive = small, poorly fitted or top-dose-only effect; inactive = flat fitted curve, though single readings scatter. Many of the other results were omitted from the sample, so actives are more common in it than they were.

Test: Quantitative High-Throughput Screen for Regulators of Epigenetic Control; also: nearly all actives have a fitted effect of over 60% in size; as to GFP activation: % of control where 0% means no effect
Settings: murine LDR cells, GFP reporter derepression, 30 h; series mostly up to 53.9 µM; GFP activation: at the top concentration
Procedure, shortened: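 Reporter derepression read as number of fluorescent GFP-positive objects, 20-120 um in size, counted by laser-scanning cytometer. Mouse LDR line with an epigenetically silenced CMV-GFP locus; compound incubation 30 h, 37 C.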
Potency is read from the fitted curve at half-maximal effect.

Row | SMILES | GFP activation | Potency
1 | Cc1ccc(CCNC(=O)Cn2c(-c3cccs3)cc3cc(F)ccc32)cc1 | -1.88% (inactive) | –
2 | CCc1ccc(C2CC(=O)c3c([nH]c(C(=O)OCc4ccc(C)cc4)c3C)C2)cc1 (centres undefined) | 0.291% (inactive) | –
3 | CC1Cc2cc(S(=O)(=O)CCC(=O)Nc3ccc(F)c(Cl)c3)ccc2N1C(=O)C1CC1 (centres undefined) | -0.364% (inactive) | –
4 | CCOC(=O)c1cccc(NC(=O)Cn2cnc3nc4c(cc3c2=O)CCCC4)c1 | -1.69% (inactive) | –
5 | N#Cc1c(-c2ccc(F)cc2)cc(C2CC2)nc1SCC(=O)c1cccs1 | – | 10 µM (active)
6 | COc1cc(NC(=O)Cn2nc(-c3ccc(C)c(C)c3)ccc2=O)cc(OC)c1 | 0% (inactive) | –
7 | CCN1/C(=C/C(=S)Nc2ccccc2)Sc2ccccc21 | 0.971% (inactive) | –
8 | CC(C)(C)c1ccc(C(=O)Nc2ccc3c(c2)CCCN3C(=O)c2cccs2)cc1 | -1.49% (inactive) | –
9 | Cc1ccc(SCC(=O)Nc2ccc3oc(-c4ccccc4F)nc3c2)cc1 | 16.1% (inactive) | –
10 | O=C(Cn1nc(Cc2cccnc2)c2ccccc2c1=O)N1CCN(c2ccccc2F)CC1 | -5.16% (inactive) | –
11 | CSc1ccc(C2c3c(oc4ccccc4c3=O)C(=O)N2CCCN2CCOCC2)cc1 (centres undefined) | -0.962% (inactive) | –
12 | CC(=O)c1ccc(NC(=O)CCc2nc(-c3ccc(C)cc3)no2)cc1 | -1.54% (inactive) | –
13 | COc1cccc(C(=O)c2sc3nc(-c4ccccc4)cc(C(F)(F)F)c3c2N)c1 | – | 1.58 µM (active)
14 | CC1=C(C(=O)N2CCN(c3cccc(C(F)(F)F)c3)CC2)C2(CCCCC2)OC1=O | 0% (inactive) | –
15 | Cc1ccc(/C=N/NC(=S)Nc2cccc(S(=O)(=O)N(C)C)c2)o1 | – | 3.98 µM (active)
16 | Cc1ccc(S(=O)(=O)N(CC(=O)Nc2ccc(Cl)cc2Cl)c2ccccc2C)cc1 | 1.91% (inactive) | –
17 | CCN1/C(=C\c2ccc3ccccc3[n+]2CC)Sc2cc(C)ccc21 | – | 0.562 µM (active)
18 | O=C(Nc1ccc2nc(SCC(=O)N3CCCc4ccccc43)sc2c1)c1ccc(F)cc1 | -3.23% (inactive) | –
19 | Cc1ccc(S(=O)(=O)c2nc(-c3ccco3)oc2SCC(=O)Nc2ccc(F)cc2)cc1 | 11.1% (inactive) | –
20 | COc1cc(OC)c(OC)cc1/C=C/c1nc2cc3ccccc3cc2c(=O)n1-c1ccc(F)c(Cl)c1 | 0.436% (inactive) | –
21 | Cc1cccc(CCNC(=O)c2ccc3c(c2)nc2n3CCC(C)C2)c1 (centres undefined) | 12.7% (inactive) | –
22 | CCCC(=O)Nc1nnc(-c2ccccc2)o1 | 1.08% (inactive) | –
23 | CCOc1cc(C(=O)NCCc2csc3nc(-c4ccc(C)cc4)nn23)cc(OCC)c1OCC | -1.23% (inactive) | –
24 | Cc1noc2ncnc(NCc3ccccc3Cl)c12 | 0% (inactive) | –
25 | O=S(=O)(NCC(c1ccccc1)N1CCc2ccccc21)c1ccccc1 (centres undefined) | -4.06% (inactive) | –
26 | O=C(CSc1ncc(S(=O)(=O)c2ccc(Br)cc2)c(=O)[nH]1)Nc1ccc2c(c1)OCCO2 | 0% (inactive) | –
27 | COc1ccc(-c2onc(C)c2C)cc1S(=O)(=O)NCCc1ccccc1 | -4.71% (inactive) | –
28 | CC1=NN(Cc2ccccc2)C(=O)/C1=C/c1ccc(N(C)C)cc1 | -0.855% (inactive) | –
29 | CCOC(=O)CC1C(=O)NCCN1C(=O)COc1ccc(Br)cc1C (centres undefined) | -3.32% (inactive) | –
